Assay outcomes (PubChem)
Sampled rows, rich in hits. Any-hit rate of the full collection: about 19%.
IL1B secr inh: blocks inflammasome-driven IL-1 beta release | THP-1 LPS/ATP IL-1B secretion, AlphaLISA, 16 h; active compounds read low | activity change, % at 57.5 µM | actives 4.7% (n = 360,000) | AID 743279; in the data active = activity change below about -50%; inconclusive = mostly about -30% to -49%
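Secreted IL-1B measured by AlphaLISA bead assay after 16 h compound exposure of THP-1 cells; compounds (final up to 57.5 uM) added 1 h before LPS (250 ng/mL) and ATP (1.25 mM) stimulation; lower signal means less secretion.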
HT1080 IDH1KD tx: kills HT-1080 cells with IDH1 knockdown; Potency, µM (series often up to 46.1 µM), without a hit: at the top dose activity, negative = toxicity, usual class: cytotoxic; actives 2% (n = 360,000); HT-1080 IDH1 knockdown viability, ATP luminescence, 48 h;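 note: potency is the fitted concentration of half-maximal effect; 0% = DMSO wells and -100% = cell-free medium wells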
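After a 2 h attachment period, IDH1KD HT-1080 cells took pin-transferred compound for 48 h at 37 °C; ATP-based luminescence after 10 min room-temperature reagent incubation reported viability.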
TDP1 cell CPT: growth inhibition of DT40 Tdp1-/-;hTDP1 cells with camptothecin (screen for TDP1 inhibitors); chicken DT40 Tdp1-/-;hTDP1 cells + 20 nM CPT, ATP luminescence, 48 h; Potency, µM (doses to about 46.2 µM), inactives show at the highest dose activity change, negative = growth inhibition, most hits filed as inhibitors; actives 12% (n = 420,000); note: potency is the fitted concentration of half-maximal effect; nearly all actives have a fitted effect of over 55% in size
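Cell growth measured by CellTiter-Glo luminescence after a minimum 48 h, 37 C compound exposure with 20 nM CPT in Tdp1-knockout DT40 cells stably expressing hTDP1, seeded 400/well; qHTS titration format.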
TDP1 cell noCPT: qHTS for Inhibitors of human tyrosyl-DNA phosphodiesterase 1 (TDP1): qHTS in cells in absence of CPT | DT40 Tdp1-/- hTDP1 cells, no CPT, ATP luminescence, 48 h | Potency, µM (top dose mostly 46.2 µM), without a hit: at the highest dose activity change, negative = growth inhibition, hits mostly inhibitors | actives 15% (n = 420,000) | AID 686978, 2013; note: potency is the fitted concentration of half-maximal effect; nearly all actives have a fitted effect of over 55% in size
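Compound effects on proliferation are scored in DT40 Tdp1-/-;hTDP1 cells in the absence of CPT. ATP levels (CellTiter-Glo luminescence) are recorded after a ≥48 hr, 37 °C incubation.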
HT1080-NT tox: kills 2HG-producing HT-1080-NT fibrosarcoma cells; HT-1080-NT fibrosarcoma viability, CellTiter-Glo ATP luminescence, 48 h; Potency, µM (top dose mostly 46.1 µM), for the others: at the highest dose activity, negative = less viability, hits mostly cytotoxic; actives 1.6% (n = 360,000); AID 686970;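 note: NT is the 2HG producing partner of a matched IDH1 knockdown line; potency is the fitted concentration of half-maximal effect; 0% = DMSO-treated cells and -100% = media-only wells without cells; nearly all actives have a fitted effect of over 55% in size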
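Read-out is CellTiter-Glo luminescence after 10 minutes at room temperature, following 48 hours' compound treatment of HT-1080-NT cells (750 cells/well, RPMI, 5% FBS, 37 degrees C).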
Active calls of the source: *; ? = inconclusive; / = not tested or not shown; ! = not confirmed by another sample; [ ] = remark or other dose. Unless noted, calls come from the whole dose curve; as a rule, active = well fitted curve in the direction sought with a large enough effect; inconclusive = small, poorly fitted or top-dose-only effect, or another doubt; inactive = no such curve, though single readings can be large; an effect the other way counts as inactive or inconclusive. Unless noted, % is set by controls: 0 for no effect and ±100 for the full control effect.

SMILES | IL1B secr inh | HT1080 IDH1KD tx | TDP1 cell CPT | TDP1 cell noCPT | HT1080-NT tox
O=C(Cn1cnc2c(nnn2Cc2ccc(F)cc2)c1=O)NCc1ccc(F)cc1 | 22 | 18µM* | ? | ? | ?
CCOC(=O)CCCNC(=O)COC(=O)c1cccc(F)c1 | -4 | 18% | 5% | ? | -9%
CCC(CC)C(=O)N(C)c1c(C)nc2c(OCC=C(C)C)cccn12 | 85 | 15µM* | 13µM* | 16µM* | ?
Cc1cnc(C)c(-c2cccc3c2OC(CNC(=O)C[C@@H]2C[C@@H](C)NC(=S)N2)C3)n1 (stereo partly specified) | / | / | 2%[9.04 µM] | 0% | /
CC(C)c1ccc(C2Sc3ccccc3NC3=C2C(=O)c2ccccc23)cc1 (stereo unspecified) | / | / | 16µM* | 16µM* | /
CC(=O)c1cccc(Nc2cc(C)nc3c(C)cccc23)c1 | -75* | -29% | -26% | ? | -8%
CCOC(=O)Cn1cnc2c(nnn2-c2cccc(Cl)c2)c1=O | -24 | 8% | -5% | 5% | 20%
N#C/C(=C\c1ccc[nH]1)C(=O)NC1CC1 | -5 | ? | 2% | -9% | 0%
COCCCn1c(=O)c2sccc2n2c(CCCC(=O)NCc3ccccc3)nnc12 | -3 | -6% | -9% | 1% | 2%
Cc1ccc(C2=C(c3ccc([N+](=O)[O-])cc3)C(=O)OC2)cc1C | -2 | -9% | ? | 18µM* | -7%
Cc1cccc(OCc2nnc(-c3ccc(F)cc3)o2)c1 | -2 | 7% | -5% | -2% | 14%
CCCCCCn1c(SCC(=O)Nc2cc(C)on2)nc2ccccc2c1=O | 16 | ? | ? | 10µM* | 4%
Cc1ccc(CN(C)C(=O)c2cc(S(=O)(=O)N3CCOCC3)ccc2F)o1 | 1 | -1% | 2% | ? | 1%
CCOc1cc(/C=C2/COc3ccccc3C2=O)ccc1OCC(=O)N(C)C | -16 | ? | ? | ? | ?
NNC(=O)c1[nH]c2ccccc2c1-c1ccccc1 | 24 | 1.3µM* | ? | 15µM* | ?
CN1CCN(C(=O)CCNC(=O)Cn2ccc3ccccc3c2=O)CC1 | -1 | -13% | 5% | ? | -4%
Cc1c(C(=O)Nc2cccc(C(F)(F)F)c2)sc2nc3n(c(=O)c12)CCCC3 | / | / | 10µM* | 8.2µM* | /
CCc1nc2c(OCCC3CCCCC3)cccn2c1N(C)C(=O)COc1ccccc1 | 9 | 14% | 16µM* | ? | 4%
Cc1cc(C)cc(Nc2cc(=O)n(C3CCCCC3)c(=O)[nH]2)c1 | 22 | ? | ? | 18µM* | ?
CC(=O)OC(C(=O)N1CCOCC1)c1c(F)cccc1F (stereo unspecified) | -8 | 11% | 10% | 1% | 7%
CCc1ccccc1NC(=O)Cn1c(-c2nonc2N)nc2ccccc21 | / | / | 1% | -5% | /
O=C(CCN1CCOCC1)c1ccc(Br)cc1 | -91* | 26µM* | 3.3µM* | 2.6µM* | ?
O=C(Nc1nccs1)c1ccc[nH]c1=O | 13 | 4% | 9% | -7% | 2%
O=C(Nc1cccc(-c2cccc(Cl)c2)c1)C1CCN(Cc2ccc(CO)o2)CC1 | -81* | 16µM* | ? | ? | 16µM*
CCCC1(c2ccccc2)NC(=O)N(CC(=O)Nc2cc(OC)cc(OC)c2)C1=O (stereo unspecified) | -6 | -3% | 0% | ? | -5%
SMILES | IL1B secr inh | HT1080 IDH1KD tx | TDP1 cell CPT | TDP1 cell noCPT | HT1080-NT tox
COc1ccc(-n2c(CN3CCN(c4ccc(F)cc4)CC3)nc3ccc([N+](=O)[O-])cc3c2=O)c(OC)c1 | 21 | 6% | ? | ? | 0%
CC1=C(C(=O)N2CCOCC2)C(c2ccc(OC(F)F)cc2)NC(=S)N1c1ccccc1 (stereo unspecified) | -23 | 3% | 6% | -2% | 6%
CCc1nc(N2CCCC(C)C2)c2oc3ccccc3c2n1 (stereo unspecified) | 1 | ? | ? | ? | ?
O=C(O)CC1NC(=O)N(C2CCCCC2)C1=O (stereo unspecified) | 0 | 13% | 4% | 22% | 10%
O=S(=O)(c1ccccc1)N1CCN(c2nc(-c3cccnc3)nc3ccccc23)CC1 | 43 | -6% | ? | 21µM* | -2%
Nc1nc(SCc2ccccc2[N+](=O)[O-])c2ncn(Cc3ccccc3)c2n1 | -21 | ? | ? | ? | ?
Cc1ccc(/C=N/Nc2cc(C)nc(N3CCOCC3)n2)cc1 | -7 | -20% | 10% | ? | -17%
CCOC(=O)c1c(NC(=S)Nc2ccccc2)sc2c1CC(C)(C)SC2 | 0 | -13% | 16µM* | ? | -1%
CC1C(=O)N(Cc2ccccc2F)c2ccccc2N1C(=O)c1c(F)cccc1F (stereo unspecified) | ? | -13% | 18µM* | 18µM* | -1%
CCCCC(=O)NC(c1cccc([N+](=O)[O-])c1)c1ccc2cccnc2c1O (stereo unspecified) | 91 | ? | 3.7µM* | 2.9µM* | ?
COc1ccc(NC(=O)COC(=O)c2cccn2C)cc1S(=O)(=O)N1CCCCC1 | -2 | 0% | 0% | ? | -8%
Cc1nn(C)c(C(=O)N/N=C/c2cccnc2)c1Br | 31 | -1% | -11% | -3% | -15%
COc1ccc(C(c2nnnn2Cc2ccc(F)cc2)N2CCN(c3ccc(OC)cc3)CC2)cc1 (stereo unspecified) | -22 | -11% | 23µM* | 15µM* | -7%
O=C(Nc1ccc2c(c1)OCCO2)c1ccc(Cl)cc1 | -12 | -1% | ? | 21µM* | -4%
COc1ccc(C(=O)N/C(=C\c2ccc(-c3cccc([N+](=O)[O-])c3)o2)C(=O)NCCCN2CCOCC2)cc1 | -25 | ? | ? | 16µM* | ?
COc1ccc(C(=O)Nc2noc3ccccc23)cc1 | / | / | -3% | -30% | /
COc1ccc2[nH]c(C)c(CCNC(=S)Nc3cc(C)cc(C)c3)c2c1 | -13 | -1% | ? | ? | 2%
Cc1cc(C)c2c(N)c(C(=O)c3ccc(Cl)cc3Cl)sc2n1 | -2 | -9% | ? | 18µM* | -11%
COc1cc2ccc(=O)oc2c(O)c1O | 50 | -9% | 21µM*! | ? | -1%
CCOCCCNC(=O)C(c1ccc(OC)cc1)N(Cc1cccs1)C(=O)c1ccc(NC(C)=O)cc1 (stereo unspecified) | / | / | 8.2µM* | 12µM* | /
